Source: PubChem BioAssay
aSyn yeast inh = qHTS of alpha-syn Inhibitors. Yeast expressing alpha-synuclein, growth rescue, BacTiter-Glo, 24 h. 370,000 tested, 0.14% active. Potency, µM (series often up to 46.1 µM), for inactives: top-dose growth rescue (activation), usual class: activators; also: potency is read from the fitted curve at half-maximal effect; % of control where 0% means no effect; nearly all actives have a fitted effect of over 65% in size
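Rescue of yeast growth: cells expressing toxic alpha-synuclein, induced in galactose at OD600 0.02, incubated with compound 24 h at 30 C. ATP luminescence quantified growth; inhibitors of toxicity appear as activators.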
Abeta yeast res = qHTS for compounds that reverse cellular toxicity of Amyloid beta (A-beta) peptide in yeast: Primary Screen | yeast expressing A-beta42, growth rescue, OD600, 48 h; response scale: 0% DMSO, 100% iron-clioquinol control | Potency, µM (top dose mostly 46.1 µM), actives largely listed as activators | 410,000 tested, 0.063% active | AID 1347071, 2019; also: potency is read from the fitted curve at half-maximal effect; nearly all actives have a fitted effect of over 55% in size
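Growth rescue measured by 600 nm absorbance after 48 h yeast culture at 30 C with compound. Values normalized between DMSO and an equimolar ferric chloride plus clioquinol control.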
FUS suppressor = qHTS for Suppressors of FUS Proteinopathy: Primary screen using FUS-linked yeast assay; 390,000 tested, 0.24% active; AID 1347120, 2019; S. cerevisiae FUS-expressing, growth rescue, OD600, 24 h; Potency, µM (doses to about 76.6 µM), most hits filed as activators;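 also: potency is read from the fitted curve at half-maximal effect; plate controls were DMSO vehicle for no effect and reference control for full effect; nearly all actives have a fitted effect of over 55% in size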
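Toxicity suppression screen in FUS-yeast. Cells induced with 2% galactose, starting OD 0.005, treated 24hr at 30C with compounds at multiple final concentrations; growth by OD600.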
Akt phos inh = HTS Assay for Inhibitors of Akt Phophorylation: Primary Screen; Neuro2A IGF-stimulated pAkt S473 HTRF, 20 min; active compounds read low; activity change, % for hits at 50 µM; 360,000 tested, 0.32% active; in the data active = activity change below about -80%; inconclusive = mostly about -51% to -80%; also: % is scaled to controls: 0 for no effect and ±100 for the full control effect
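Single-point screen (50 µM final compound) in Neuro2A cells stimulated 20 min with 6 nM IGF at 37 deg C. After lysis, Ser473-phosphorylated Akt read by HTRF (ex 330 nm, em 615/665 nm) as the 665/615 ratio.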
TDP43 rescue = qHTS of TDP-43 Inhibitors | 410,000 tested, 1.8% active | Potency, µM (doses to about 46.1 µM), without a hit: top-dose growth rescue (activation), most hits filed as activators | TDP-43 expressing yeast growth rescue, BacTiter-Glo, 24 h | AID 652104, 2013; also: potency is read from the fitted curve at half-maximal effect; % of control where 0% means no effect; nearly all actives have a fitted effect of over 50% in size
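Growth rescue of TDP-43-toxic yeast measured as ATP luminescence (BacTiter-Glo). Cells grown to mid-log in raffinose, induced in galactose at OD600=0.02, exposed to compound 24 hr at 30 deg C.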
* hit, by the source's call; [ ] = remark or other dose. An excerpt weighted towards active compounds, which were near 2.3% of everything screened. Unless noted, calls follow the shape of the dose curve; as a rule, active = well fitted curve in the direction sought with a large enough effect; inconclusive = small, poorly fitted or top-dose-only effect, or another doubt; inactive = no such curve, though single readings can be large; an effect the other way counts as inactive or inconclusive.

`c1coc(CNc2nc[n+]3c4c2ncn4CC3)c1` gave aSyn yeast inh -5%.
Screening CCn1cc(C(c2ccccc2)C(C(C)=O)[N+](=O)[O-])c2ccccc21 (configuration not stated) returned aSyn yeast inh 8%, Abeta yeast res inactive, FUS suppressor inactive, Akt phos inh inactive and TDP43 rescue -1%.
Cc1ccc(C(=O)CSc2nnc3c4ccccc4nc(C(C)(C)C)n23)cc1 was read as aSyn yeast inh -1%, Abeta yeast res inactive, FUS suppressor inactive, Akt phos inh inactive and TDP43 rescue -14%.
For CCN(CC)c1ccc(-c2nn3c(-c4ccccc4Cl)nnc3s2)cc1 the results were FUS suppressor 32µM*.
For Cc1cc(C)c2c(=O)cc(C(=O)Nc3sc4c(c3C(=O)NCc3ccco3)CCCC4)oc2c1 the results were Abeta yeast res inactive, FUS suppressor inactive and TDP43 rescue -3%.
For Clc1cccc(CSc2nnc(C3CCNCC3)o2)c1 the results were Abeta yeast res inactive, FUS suppressor inactive and TDP43 rescue -13%[9.22 µM].
Screening C=CC[C@@H](CC(=O)N[C@H](CO)Cc1ccccc1)C(=O)N[C@H](COC(=O)[C@@H](CC=C)Cc1ccc(F)cc1)C(C)(C)C returned aSyn yeast inh -10%, Abeta yeast res inactive, FUS suppressor 16µM*, Akt phos inh inactive and TDP43 rescue 17%.
`O=C(Nc1cccc(C(F)(F)F)c1)C1Cc2c(-c3cccc(F)c3)ccnc2O1` (configuration not stated) gave aSyn yeast inh inconclusive, Abeta yeast res inactive, FUS suppressor inconclusive, Akt phos inh inactive and TDP43 rescue 25µM*.
`Cn1cc(C(=O)c2ccc(Cl)cc2Cl)cc1C(=O)N/N=C(\N)COc1ccccc1` gave aSyn yeast inh 0%, Abeta yeast res inactive, FUS suppressor inconclusive, Akt phos inh -109%* and TDP43 rescue 4%.
CCSc1nc(-c2ccc(OC)cc2)ccc1C#N was read as aSyn yeast inh 1%, Abeta yeast res inactive, FUS suppressor inactive, Akt phos inh inactive and TDP43 rescue 16µM*.
O=S(=O)(/C(=C/c1ccc(C(F)(F)F)cc1)c1nc2ccccc2[nH]1)c1ccccc1 was read as aSyn yeast inh -7%, Abeta yeast res inactive, FUS suppressor inactive, Akt phos inh inactive and TDP43 rescue 10µM*.
Screening O=C(NCCSc1ccc(Cl)cc1)c1ccco1 returned aSyn yeast inh -3%, Abeta yeast res inactive, FUS suppressor inactive, Akt phos inh inactive and TDP43 rescue 7.1µM*.
For CCCN1CCN(C(=O)Cn2c(-c3cccs3)cc3ccccc32)CC1 the results were Abeta yeast res inactive, FUS suppressor inactive and TDP43 rescue 7%.
Screening CCCc1ccc(C(C)NC(=S)NCc2ccc(F)cc2)cc1 (configuration not stated) returned aSyn yeast inh -6%, Abeta yeast res 3.5µM*, FUS suppressor inactive, Akt phos inh inactive and TDP43 rescue 5%.
For Cc1ccnc(Nc2nc(-c3sc(C)nc3C)cs2)c1 the results were aSyn yeast inh -19%, Abeta yeast res inactive, FUS suppressor inactive, Akt phos inh inactive and TDP43 rescue inconclusive.
`COCCCN1C(=O)C(O)=C(C(=O)c2ccco2)C1c1ccccc1` (configuration not stated) gave aSyn yeast inh 4%, Abeta yeast res inactive, FUS suppressor inactive, Akt phos inh -108%* and TDP43 rescue 16%.
Screening COc1cccc(CNC(=O)Cc2c(C)c3c(cc(C)c4c(C)coc43)oc2=O)c1 returned Abeta yeast res inactive, FUS suppressor inactive and TDP43 rescue 0%.
For COc1ccc(NC(=O)O/N=C2/CCCc3ccc(OC)cc32)cc1 the results were aSyn yeast inh -11%, Abeta yeast res inactive, FUS suppressor inactive, Akt phos inh inactive and TDP43 rescue 14µM*.
For OC(c1cccc(Cl)c1)c1nccc2ccccc12 (configuration not stated) the results were aSyn yeast inh -1%, Abeta yeast res inactive, FUS suppressor inactive, Akt phos inh inactive and TDP43 rescue 15%.
Cc1ccc(-c2cc(=O)[nH][nH]2)c(C)c1 was read as aSyn yeast inh -8%, Abeta yeast res inactive, FUS suppressor inactive, Akt phos inh inactive and TDP43 rescue -4%.
NC(=O)C1CCN(C2CC(=O)N(c3cccc(F)c3)C2=O)CC1 (configuration not stated) was read as aSyn yeast inh -72%, Abeta yeast res inactive, FUS suppressor inactive and TDP43 rescue inconclusive.
For Cn1c(N)c(C(C[N+](=O)[O-])c2ccccc2Cl)c(=O)n(C)c1=O (configuration not stated) the results were aSyn yeast inh -25%, Abeta yeast res inactive, FUS suppressor inactive, Akt phos inh inactive and TDP43 rescue 14µM*.
c1ccc(OCCNc2ccn3nc(-c4ccccc4)cc3n2)cc1 was read as aSyn yeast inh 3%, Abeta yeast res inactive, FUS suppressor inactive, Akt phos inh inactive and TDP43 rescue 27%.
`Cc1ccsc1/C=N/NC(=O)Cc1ccc(Cl)cc1` gave aSyn yeast inh 0%, Abeta yeast res inactive, FUS suppressor inactive, Akt phos inh inactive and TDP43 rescue 21%.
For Cc1ccccc1-c1nc(CS(=O)(=O)CC(=O)NCc2cccc(Cl)c2)c(C)o1 the results were Abeta yeast res inactive, FUS suppressor inactive and TDP43 rescue -2%.
`COc1cccc(Cn2c(C)c(CNCc3ccccc3Cl)c(C(=O)O)c2C)c1` gave Abeta yeast res inactive, FUS suppressor inactive and TDP43 rescue 17%.
For CCC(Sc1nc2cc3c(cc2c(=O)n1CCCC(=O)NCc1ccc2c(c1)OCO2)OCO3)C(=O)NCCCOC (configuration not stated) the results were Abeta yeast res inactive, FUS suppressor inactive and TDP43 rescue 14%.
`C#CCn1c(/C=C/c2ccc(Cl)cc2)nc2ccccc21` gave Abeta yeast res inactive, FUS suppressor inactive and TDP43 rescue 35µM*.
Cc1cccc(N2CCN(C(=O)c3ccc(N4CCCC4=O)cc3)CC2C)c1 (configuration not stated) was read as aSyn yeast inh 1%, Abeta yeast res inactive, FUS suppressor inactive, Akt phos inh inactive and TDP43 rescue 14%.
For Cc1[nH]c2ccc(C(=O)N3CCN(c4ccc(F)cc4)CC3)cc2c1C the results were aSyn yeast inh 13%, Abeta yeast res inactive, FUS suppressor inactive, Akt phos inh inactive and TDP43 rescue 14µM*.
For CN(Cc1ccccc1)C(=O)c1ccc2c(c1)N(Cc1ccccc1F)C(=O)c1ccccc1S2(=O)=O the results were Abeta yeast res inactive, FUS suppressor 32µM* and TDP43 rescue 1%.
`COc1ccc(-n2cc(-c3ccccc3)[nH]c2=S)c(OC)c1` gave aSyn yeast inh 1%, Abeta yeast res inactive, FUS suppressor inactive, Akt phos inh inactive and TDP43 rescue 5%.
